Results from PubChem BioAssay (NCI).
The panel holds about 83,000 compounds, 20% with a hit somewhere; the sample as a whole holds those more often.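 For each line, cells grew in 96-well plates with the test compound present at a single concentration for 48 hours.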 A number with no mark means an inactive call. Active and inactive are the calls of the source. How the source made its calls: active means growth percent below 10; inactive means the rest.

Columns and labels:
Experiment in all cases: NCI-60 one-dose screen, 48 h (100 = growth as untreated, 0 = no growth, -100 = all killed)
Settings in all cases: 10 µM
[1] = tested on: RPMI-8226 leukemia
[2] = tested on: OVCAR-8 ovarian
[3] = tested on: OVCAR-5 ovarian
[4] = tested on: OVCAR-4 ovarian
[5] = tested on: SK-OV-3 ovarian
[6] = tested on: OVCAR-3 ovarian
[7] = tested on: HS 578T breast
[8] = tested on: NCI/ADR-RES ovarian
[9] = tested on: T-47D breast
[10] = tested on: BT-549 breast
[11] = tested on: MDA-MB-435 melanoma
[12] = tested on: SW-620 colon
[13] = tested on: MCF7 breast
[14] = tested on: HCT-116 colon
[15] = tested on: KM12 colon
[16] = tested on: HCC-2998 colon
[17] = tested on: IGROV1 ovarian

Compound	growth [1]	growth [2]	growth [3]	growth [4]	growth [5]	growth [6]	growth [7]	growth [8]	growth [9]	growth [10]	growth [11]	growth [12]	growth [13]	growth [14]	growth [15]	growth [16]	growth [17]
CN(C)c1nc(N)c2nccnc2n1	110%	110%	100%	104%	110%	105%	105%	99.2%	104%	104%	106%	99.2%	96%	104%	101%		
CC(C)(C)c1nn(-c2ccccc2)c2c1CC1(CN2Cc2ccc(Cl)cc2)C(=O)c2ccccc2C1=O	59.5%	105%	103%	72.9%	93.3%	78.1%	110%	84.3%	75.5%	81.4%		85.6%	82.4%	52.6%	89.6%	91.4%	
O=C1c2ccccc2C(=O)N1CCCCNc1ccccc1	30.5%	101%	101%	107%	113%	91%	103%	103%	124%	61.7%	118%	105%	111%	97.5%	67%	108%	141%
CC1OC2CC(=O)OC2C2=C1C(=O)c1c(O)c3c(c(O)c1C2=O)C1CC(O)C3(O)C(C)O1 (stereo not drawn)	-6.28% (active)	5.64% (active)	-47.3% (active)	-99.6% (active)	8.13% (active)	-34.1% (active)	-12.3% (active)	1.39% (active)	-21.4% (active)	-98.7% (active)	-0.0926% (active)	-36.4% (active)	-71% (active)	-91.5% (active)	-34.7% (active)	-28.4% (active)	-36.7% (active)
COc1cc2nc(SCC(=O)Nc3cc(OC)c(OC)c(OC)c3)n(Cc3ccccc3)c(=O)c2cc1OC		-4.94% (active)	93.7%	48.1%	47.4%	69.7%	24.9%		73.5%	14%	76.2%	91%	82.6%	52.1%	77.8%	77.2%	75.5%
O=[N+]([O-])c1ccc(NCSc2ccc(Cl)cc2)cc1	91.8%	97%	106%	117%	109%	106%		102%	92.8%	71.5%	109%		95%	86.3%			
O=C(O)Cc1ccc(O)c(O)c1	92.4%	104%	96.2%	109%	99.3%	108%	90%		83.2%	88.3%	103%	103%	91%	105%	98.6%	92.2%	
NC(N)=N/N=C(\N=Nc1ccccc1)c1ccc(Cl)cc1		26.2%	24.9%	51.8%	55.5%	12.6%	65.2%	8.53% (active)	20.4%	67.2%	5.69% (active)	12.7%	23.8%	15%	20.8%	11%	46.3%
O=C(c1ccccc1)N(C(=O)c1ccccc1)N1CCCC1	103%		99.3%	106%	109%	110%	105%	102%	99.9%	105%	116%	100%	105%	106%	107%		
O=C(N/N=C/c1cc([N+](=O)[O-])ccc1O)c1cccc2ccccc12	21.5%	22.8%	47.2%	20.2%	41%	27.2%	64.1%	10.6%	28.3%	45.2%	57.1%	47.7%	16.5%	18.4%	56.1%	52.4%	39.8%
